# Assay results from PubChem BioAssay AID2162 (National Center for Advancing Translational Sciences (NCATS), 2009).
# Results filed as inconclusive are left out. Unmarked numbers belong to inactive results. Calls come from the whole dose curve; as a rule, active = well fitted inhibition curve with a large enough effect; inconclusive = small, poorly fitted or top-dose-only effect; inactive = flat fitted curve, though single readings scatter.
# Molecular target: Polyunsaturated fatty acid lipoxygenase ALOX12 (Homo sapiens) (UniProt P18054)
# Sequence (P18054 whole entry, looked up): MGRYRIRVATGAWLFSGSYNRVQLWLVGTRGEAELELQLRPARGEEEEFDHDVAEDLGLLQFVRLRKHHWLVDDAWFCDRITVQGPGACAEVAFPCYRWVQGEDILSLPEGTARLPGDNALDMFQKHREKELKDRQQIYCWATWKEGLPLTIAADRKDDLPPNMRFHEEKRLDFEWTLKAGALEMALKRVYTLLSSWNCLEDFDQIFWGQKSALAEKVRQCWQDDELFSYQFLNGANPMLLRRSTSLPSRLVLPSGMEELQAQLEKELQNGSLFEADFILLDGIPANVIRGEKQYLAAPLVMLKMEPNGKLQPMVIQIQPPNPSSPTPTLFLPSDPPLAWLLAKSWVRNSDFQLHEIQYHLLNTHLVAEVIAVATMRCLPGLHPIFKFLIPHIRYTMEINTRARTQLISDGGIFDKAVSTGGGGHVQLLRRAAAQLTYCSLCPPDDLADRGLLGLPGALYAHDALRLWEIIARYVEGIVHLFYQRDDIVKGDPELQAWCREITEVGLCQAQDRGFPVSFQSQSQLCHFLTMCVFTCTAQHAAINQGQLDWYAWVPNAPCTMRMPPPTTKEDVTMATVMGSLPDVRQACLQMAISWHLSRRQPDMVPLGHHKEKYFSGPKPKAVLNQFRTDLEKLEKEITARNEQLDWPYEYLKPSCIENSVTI
# Assay: Confirmation qHTS Assay for Inhibitors of 12-hLO (12-human lipoxygenase)
# Settings: purified 12-hLO, xylenol orange absorbance; active compounds read low
# From the text: Assay Provider: Holman, T.R., University of California, Santa Cruz Screening Center PI: Austin, Christopher P. Screening Center: NIH Chemical Genomics Center Human lipoxygenase 12hLO is a member of the closely related lipoxygenase family of enzymes which catalyze the site-specific oxidation of arachidonic acid to various hormone precursor molecules and as such is a candidate for drug development in a variety of disease areas, such as cancer and inflammation. Inhibition of 12hLO activity was screened by utilizing arachidonic acid as a substrate. The extent of hydroperoxide product formation was measured by a secondary chromogenic reaction in which xylenol orange (XO, Sigma-Aldrich, cat. number 39,818-7) reacts with the ferric ions produced from the reaction between the hydroperoxide and ferrous ions. The Fe(III)-XO complex is characterized with red-shifted absorbance at 560 nm. A purified preparation of human 12hLO was supplied by Professor Ted Holman, University of California, Santa Cruz. This assay includes some confirmation and follow-up compounds for related primary screening assay AID 1452.
# Assay Protocol: Buffer: 25 mM Hepes pH 7.0, 0.01% Triton X-100. […] The absorbance at 405 and 573 nm were measured using ViewLux (Perkin-Elmer) High-throughput CCD imager and absorbance protocol settings. The 573-to-405 absorbance ratio was used to compute reaction progress.
compound,measurement,value
CCC(C)C(=O)c1c(O)c(C)c2oc3c(C)c(O)c(C(=O)C(C)CC)c(O)c3c2c1O (stereo unspecified),"activity change, negative = inhibition",-25.9%
